From PubChem
This is a sample that favours compounds with a hit; in the whole collection about 22% have one here.
CYP2C19 act – activators of human cytochrome P450 2C19; activation factor at 5 µM; AID 1025; 96,000 tested, under 10 active; recombinant CYP2C19, luciferin-H EGE luminescence; hits give high values; 0 = fully inhibited enzyme, 1 = untreated enzyme;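 active = activation factor of at least 2 at 5 µM in the primary screen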
Target sequence (P33261 whole entry, looked up): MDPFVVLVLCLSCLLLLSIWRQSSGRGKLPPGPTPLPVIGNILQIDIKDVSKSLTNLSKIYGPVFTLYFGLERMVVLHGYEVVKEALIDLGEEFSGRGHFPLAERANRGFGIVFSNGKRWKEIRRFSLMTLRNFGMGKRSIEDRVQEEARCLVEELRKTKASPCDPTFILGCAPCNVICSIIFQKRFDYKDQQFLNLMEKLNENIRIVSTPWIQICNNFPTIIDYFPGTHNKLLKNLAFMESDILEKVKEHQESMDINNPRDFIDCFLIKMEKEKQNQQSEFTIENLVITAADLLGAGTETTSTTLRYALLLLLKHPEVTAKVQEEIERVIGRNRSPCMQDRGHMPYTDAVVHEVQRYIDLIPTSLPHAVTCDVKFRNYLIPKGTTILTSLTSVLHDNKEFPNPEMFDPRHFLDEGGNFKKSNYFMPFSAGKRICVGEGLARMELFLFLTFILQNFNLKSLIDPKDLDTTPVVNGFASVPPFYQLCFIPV
Measles CPE – protection of cells from measles virus. 1.5% of 140,000 active. protection (pct of control), % at 4 µM. Measles virus-infected cells, CPE protection, absorbance. AID 841; in the data active = protection mostly above about 24%, no sharp cut-off; inactive = mostly below about 26%
CYP2C9 activ – activators of human CYP2C9 | 1.4% of 96,000 active | AID 1024 | P11712 | recombinant CYP2C9, luciferin-H conversion, luminescence; hits give high values; factor 1 = untreated enzyme, 0 = blocked | activation factor at 5 µM;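 active = activation factor of 2 or more for CYP2C9 at a 5 µM dose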
CYP2C19 inhib – inhibitors of human CYP2C19 | inhibition, % at 5 µM | 21% of 96,000 active | AID 778 | P33261 | CYP2C19 Supersomes, luciferin-H EGE luminescence, 30 min;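 active = CYP2C19 inhibition above a set limit at 5 µM in the primary screen, cut at about 50% in these data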
CYP2C9 inhib – inhibitors of human CYP2C9 | P11712 | CYP2C9 Supersomes, luciferin-H conversion, luminescence | inhibition, % at 5 µM | 20% of 96,000 active;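 active = blocking of liver enzyme CYP2C9 beyond about 50% at 5 µM, limit read from the data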
Of the large screens only hits and unclear results are named; the others gave an inactive call.

Cc1cc2ccccc2c(=O)n1CC(=O)NCC(=O)N1CCN(c2ccccc2)CC1	CYP2C9 activ 2.4
CCOC(=O)c1ccc(COC(=O)c2ccc3c(c2)-c2ccccc2C3=O)cc1	none
O=C(Cc1coc(-c2ccc(F)cc2)n1)NC1CCCCC1	CYP2C19 inhib 51, CYP2C9 inhib 60
COc1cc2c(cc1OC)C(c1ccc(N(C)C)cc1)CC(=O)N2 (configuration not stated)	none
COc1ccc(N2COC3c4cccc5cccc(c45)C32)cc1 (configuration not stated)	none (no result: CYP2C19 act, CYP2C9 activ, CYP2C19 inhib, CYP2C9 inhib)
COc1ccc(CC(=O)NC(=S)Nc2ccc(S(N)(=O)=O)cc2)cc1	none (no result: CYP2C19 act, CYP2C9 activ, CYP2C19 inhib, CYP2C9 inhib)
O=C(/C=C/c1ccc2c(c1)OCO2)Nc1nc(-c2ccccc2)cs1	CYP2C19 inhib 59, CYP2C9 inhib 74
CN1CCN(C(=S)Nc2cccc(C(F)(F)F)c2)CC1	none (no result: CYP2C19 act, CYP2C9 activ, CYP2C19 inhib, CYP2C9 inhib)
CC(C)Cn1c(CN(C)Cc2ccccc2)nc2c1c(=O)n(C)c(=O)n2C	CYP2C9 inhib 81
Cc1cc(C)cc(OCC(=O)Nc2cccc(-c3nnc(-c4ccco4)o3)c2)c1	CYP2C19 inhib 67, CYP2C9 inhib 80
CCOc1ccccc1NC(=O)N1CCC(n2nnc3cc(C)ccc32)CC1	CYP2C19 inhib 90
CCn1c(SCc2cccc(C(F)(F)F)c2)nnc1-c1ccco1	none (no result: CYP2C19 act, CYP2C9 activ, CYP2C19 inhib, CYP2C9 inhib)
CCOc1ccc(C2Nc3ccc4ccccc4c3-c3c2c(=O)oc2ccccc32)cc1 (configuration not stated)	CYP2C19 inhib 52.4, CYP2C9 inhib 84.3
O=C(NC1CCCC1)c1ccccc1-c1nc2ccccc2[nH]1	none
CCOc1ccc(-c2nc(CSCC(=O)NCc3ccco3)c(C)o2)cc1	CYP2C19 inhib 67, CYP2C9 inhib 76
C=CCn1c(Cc2csc(N)n2)nnc1SCc1ccc(C(=O)OC)cc1	CYP2C19 inhib 94, CYP2C9 inhib 73
CCOC(=O)c1c(NC(=O)CSc2nc3ccccc3o2)sc(C)c1C	none
O=C(NCc1ccc2c(c1)OCO2)C1CCCN(S(=O)(=O)c2cccc3cccnc23)C1 (configuration not stated)	none
CCOc1ccccc1NC(=O)c1cccc(NC(=O)CC(c2ccccc2)c2ccccc2)c1	CYP2C19 inhib 71, CYP2C9 inhib 51
Cn1nnnc1SCC(=O)NC(=O)NCc1ccccc1	none
Cc1ccc2c(c1)C(O)(c1c(C)[nH]c3ccccc13)C(=O)N2 (configuration not stated)	CYP2C19 inhib 98, CYP2C9 inhib 60
Cc1ccc(C2(C)NC(=O)N(CC(=O)Nc3ccc4c(c3)OCO4)C2=O)cc1 (configuration not stated)	CYP2C9 inhib 82
COc1cccc(-c2cn3nc(C)c(C)nc3n2)c1	CYP2C19 inhib 83
COC(=O)C1CCN(C(=O)Cc2ccc(Br)cc2)CC1	CYP2C19 inhib 90
c1ccc(-c2ccc(-n3ccnc3)cc2)cc1	CYP2C19 inhib 99, CYP2C9 inhib 90
Cc1ccc(CNC(=O)c2ccc(NS(=O)(=O)c3c(C)noc3C)cc2)cc1	CYP2C9 inhib 69.8
CC(=O)C1=C(C)NC(SCC(=O)c2ccc(-c3ccccc3)cc2)=C(C#N)C1c1cccnc1 (configuration not stated)	CYP2C19 inhib 96, CYP2C9 inhib 86
CCOC(=O)c1cc(-c2ccccc2)n(CC(=O)N2CCCC2)c1C	none
CC(=O)c1ccc(N2CCN(C(=O)c3cc4c(-c5ccccc5F)nn(C)c4s3)CC2)cc1	none
CCN(CC)c1nc(N)c2c(N)n(-c3ccccc3C)c(=S)c(C#N)c2c1C#N	none
CCOc1ccccc1N1CCN(S(=O)(=O)c2cccs2)CC1	CYP2C19 inhib 93, CYP2C9 inhib 91
O=C(Nc1ccc2ccccc2c1)c1onc2c1CCCC2	none
Cc1ccc(C)c(N2CCN(C(=O)CCn3c(=S)[nH]c4cc5c(cc4c3=O)OCO5)CC2)c1	CYP2C9 inhib 78.7
C=CCOc1cccc(C2C(C(=O)c3ccc(C)o3)=C(O)C(=O)N2Cc2ccncc2)c1 (configuration not stated)	CYP2C9 inhib 61.8
Cc1ccc(-c2noc(-c3ccccc3C(=O)N3CCOCC3)n2)cc1	none
CCOC(=O)c1c(C)sc(Sc2ccc(Cl)cc2[N+](=O)[O-])c1OC	CYP2C19 inhib 81
COC(=O)c1cc(OC)c(OC)cc1NC(=S)N1CCCCC1	CYP2C19 inhib 50
O=C(NC(=S)Nc1ccc(S(=O)(=O)N2CCCCCC2)cc1)c1cccs1	none (no result: CYP2C19 act, CYP2C9 activ, CYP2C19 inhib, CYP2C9 inhib)
COc1ccc(OC)c(NC(=O)C2CCN(S(C)(=O)=O)CC2)c1	none
CCOc1cc(-c2c(C#N)c(N)nc3c2CCc2ccccc2-3)ccc1O	none (no result: CYP2C19 act, CYP2C9 activ, CYP2C19 inhib, CYP2C9 inhib)
CC(CCc1ccco1)NC(=O)c1cc2c(-c3ccccc3F)nn(C)c2s1 (configuration not stated)	CYP2C19 inhib 78, CYP2C9 inhib 93
O=C(c1cccc(F)c1)N1CCN(C(=O)c2cc(-c3ccc(Cl)cc3Cl)on2)CC1	CYP2C19 inhib 79.8
COc1ccc(NC2=C(C(C)=O)C(c3ccc4c(c3)OCO4)C(C(C)=O)C(C)(O)C2)cc1 (configuration not stated)	CYP2C19 inhib 72.4, CYP2C9 inhib 77.9
COc1ccccc1/C=C/C(=O)c1c2c(c(C)[nH]c1=O)CCCC2	CYP2C9 activ 2.3
O=C(COC(=O)c1cn(-c2ccccc2)nc1-c1ccccc1)c1cccc([N+](=O)[O-])c1	none
CCN1C(=O)C(CC(=O)Nc2c(C)cccc2C)SC1=Nc1ccc(S(N)(=O)=O)cc1 (configuration not stated)	none (no result: CYP2C19 act, CYP2C9 activ, CYP2C19 inhib, CYP2C9 inhib)
N#Cc1nc(Cc2cccc3ccccc23)oc1NCCCN1CCOCC1	none
COCCn1c(SCC(=O)Nc2cc(C(C)(C)C)nn2-c2ccccc2)nc2ccccc2c1=O	none (no result: CYP2C19 act, CYP2C9 activ, CYP2C19 inhib, CYP2C9 inhib)
COc1ccccc1Cn1c(=O)c2ccccc2n2c(SCc3csc(C)n3)nnc12	CYP2C19 inhib 57
CCC(C)(C)n1nnnc1C(c1ccc(Cl)cc1)N1CCN(C)CC1 (configuration not stated)	none
N#Cc1cc2ccccc2nc1SCC(=O)Nc1ccc(S(=O)(=O)N2CCCC2)cc1	CYP2C9 inhib 90
O=C(CCC1COc2ccccc2O1)NC1CCCCC1 (configuration not stated)	CYP2C19 inhib 56
CCN(CC)c1ccc(NC(=O)c2ccccc2F)cc1	CYP2C9 activ 3
CC(C)CNC(=O)CSc1ccc(Cl)cc1	none
CC1CN(C(c2ccco2)c2sc3ncnn3c2O)CC(C)O1 (configuration not stated)	none
CCOC(=O)c1[nH]c2ccccc2c1NC(=O)NC1CCCCC1	CYP2C9 inhib 55
Cc1sc(NC(=O)Cn2[nH]c(=O)c3ccccc3c2=O)nc1-c1ccccc1	none (no result: CYP2C19 act, CYP2C9 activ, CYP2C19 inhib, CYP2C9 inhib)
COC(=O)C1CCN(C(=O)NC(C)(C)C)CC1	none
Cc1cccc(NC(=O)COC(=O)Cc2c[nH]c3ccccc23)c1C	none (no result: CYP2C19 act, CYP2C9 activ, CYP2C19 inhib, CYP2C9 inhib)
CC(C)CC(NC(=O)c1ccc(Cl)cc1)C(=O)OCc1cc([N+](=O)[O-])cc2c1OCOC2 (configuration not stated)	none (no result: CYP2C19 act, CYP2C9 activ, CYP2C19 inhib, CYP2C9 inhib)
CC(OC(=O)c1ccc2ncsc2c1)C(=O)NCc1ccccc1 (configuration not stated)	none (no result: CYP2C19 act, CYP2C9 activ, CYP2C19 inhib, CYP2C9 inhib)
COc1ccc(CC(=O)OCCN(C)C)cc1	none
Nc1c2c(nc3sc4c(c13)CCCC4)CCCCCC2	none (no result: CYP2C19 act, CYP2C9 activ, CYP2C19 inhib, CYP2C9 inhib)
CCC(c1nnnn1C1CCCC1)N1CCN(c2ccccc2)CC1 (configuration not stated)	none
O=C(COc1ccccc1)Nc1ccc2c(c1)Cc1cc(NC(=O)COc3ccccc3)ccc1-2	none (no result: CYP2C19 act, CYP2C9 activ, CYP2C19 inhib, CYP2C9 inhib)
Cc1ccc(C(=O)N/C(=C/c2cccs2)C(=O)N2CCCCCC2)cc1	CYP2C9 inhib 51
CCC(NC(=O)NCc1cccnc1)(C(F)(F)F)C(F)(F)F	CYP2C19 inhib 87.0, CYP2C9 inhib 72.6
C=CCn1c(O)c(C=Nc2ccc(Cc3ccncc3)cc2)c(=O)[nH]c1=S	CYP2C19 inhib 88, CYP2C9 inhib 83
